# Reference: PubChem BioAssay (EPA / NIEHS)
# Results filed as inconclusive are left out. Some compounds were tested as several samples or in several runs, with calls that do not always agree. Active and inactive are the calls of the source. How the source made its calls, unless noted: active means hit-call score of the fitted dose curve at least 0.9, where 1 is the maximum; inconclusive means response in the unintended direction; inactive means score below 0.9.
# Experiments:
# [1] = STM_H9_OrnCyssISnorm_ratio: Stemina devTOX quickPredict H9 human embryonic stem cell (hESC)-based Assay for Ornithine (ORN):Cystine (CYSS) Ratio (AID 2283714)
# Summary of the method: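 UPLC-HRMS of spent media: ORN/CYSS ratio of internal-standard-normalized percentages, DMSO (0.1%) baseline. Pluripotent H9 hESCs, 72h exposure, daily re-dosing with fresh media; last 24h media collected.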
# [2] = STM_H9_NormalizedViability: Cytotoxicity Assessment at 120 hours in the Stemina devTOX quickPredict H9 human embryonic stem cell (hESC)-based Assay (AID 2283784)
# Summary of the method: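 CellTiter-Fluor RFU, background-subtracted, expressed relative to 0.1% DMSO neutral control by plate. Pluripotent H9 cells; treatment with daily re-dosing. Plates carried 1uM methotrexate (positive) and 5 nM methotrexate (negative) references.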
# [3] = CCTE_Shafer_MEA_acute_cross_correlation_HWHM: CCTE's Neural Acute Assay for Cross Correlation at Half Width at Half Maximum, Shafer Lab (AID 2284026; active means hit-call score of the fitted dose curve at least 0.9, where 1 is the maximum; inactive means score below 0.9;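 further: percent change per well from pre-dose baseline in spike cross-correlogram half width; hits are a decrease in cross-correlogram half width relative to DMSO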;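 on outcome: spontaneous network firing of rat primary cortical neurons on multiwell microelectrode arrays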)
# Summary of the method: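 Percent change in cross-correlogram half width at half maximum, narrower meaning more synchrony, was derived per well from paired 40-min recordings before and during exposure to 0.03-40 uM compound in rat cortical cultures at 37 C.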
# [4] = read-out: Interferon-inducible T-cell alpha chemoattractant (ITAC), CXCL11 (gene 6373); assay: BSK_hDFCGF_ITAC: BioMAP Diversity Plus: hDFCGF Assay for Interferon-inducible T-cell alpha chemoattractant (ITAC) Biomarker Activity (AID 2284251; active means hit-call score of the fitted dose curve at least 0.9, where 1 is the maximum; inactive means score below 0.9); details: primary human foreskin fibroblasts
# Summary of the method: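 Measured by ELISA, the chemokine level serves as the endpoint in human skin fibroblast primary cultures 24 h after compound addition. Increases relative to DMSO-treated wells define activity.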
# [5] = read-out: Matrix Metallopeptidase 9 (MMP9), MMP9 (gene 4318); assay: BSK_BE3C_MMP9: BioMAP Diversity Plus: BE3C Assay for Matrix Metallopeptidase 9 (MMP9) Biomarker Activity (AID 2284283; active means hit-call score of the fitted dose curve at least 0.9, where 1 is the maximum; inactive means score below 0.9); details: primary human bronchial epithelial cells
# Summary of the method: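 Endpoint is the ELISA MMP-9 signal in human primary bronchial epithelial cultures taken 24 h after chemical dosing. DMSO serves as negative control and baseline, with gain-of-signal fitting.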
# [6] = molecular target: Estrogen receptor (Homo sapiens) (UniProt P03372); assay: OT_ER_ERaERa_0480: Odyssey Thera (OT) 8-hour HEK293T Protein-Complementation Assay for Estrogen Receptor-alpha/-alpha Homodimer (AID 2283351);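 further: rise in fluorescence from reassembled reporter fragments on ERα LBD homodimer in nucleus or whole cell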
# Sequence of Estrogen receptor (Homo sapiens) (P03372 whole entry, looked up, the tested form may be a part): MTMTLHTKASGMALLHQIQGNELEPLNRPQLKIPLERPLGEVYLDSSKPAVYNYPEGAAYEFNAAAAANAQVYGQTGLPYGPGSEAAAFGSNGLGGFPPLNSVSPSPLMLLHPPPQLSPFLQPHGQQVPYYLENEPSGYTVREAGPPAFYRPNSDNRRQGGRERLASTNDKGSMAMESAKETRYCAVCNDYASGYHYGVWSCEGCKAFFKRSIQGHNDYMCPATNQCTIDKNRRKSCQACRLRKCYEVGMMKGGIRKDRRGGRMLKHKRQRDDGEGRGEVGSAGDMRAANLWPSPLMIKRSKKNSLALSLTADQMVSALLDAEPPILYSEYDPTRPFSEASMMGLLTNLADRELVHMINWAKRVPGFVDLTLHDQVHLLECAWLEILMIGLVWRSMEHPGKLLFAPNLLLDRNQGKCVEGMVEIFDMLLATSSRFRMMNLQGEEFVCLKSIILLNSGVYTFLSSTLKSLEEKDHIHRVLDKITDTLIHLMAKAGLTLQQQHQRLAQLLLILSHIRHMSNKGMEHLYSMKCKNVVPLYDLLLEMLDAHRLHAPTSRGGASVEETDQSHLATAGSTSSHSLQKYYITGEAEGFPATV
# Summary of the method: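 Read-out: fluorescence intensity rise relative to DMSO, nuclear for agonists, nuclear plus cytoplasmic for antagonists. Construct is the ERα LBD (aa 310-547) homodimer fragment-complementation pair, stably expressed in HEK293T; exposure 8 h.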
# [7] = molecular target: human Peroxisome Proliferator-activated Receptor alpha (PPARa), PPARA (gene 5465) (UniProt Q07869); assay: NVS_NR_hPPARa: NovaScreen (NVS) Nuclear Receptor Binding Assay for human Peroxisome Proliferator-activated Receptor alpha (PPARa) (AID 2283359);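 further: activity means loss of TR-FRET signal versus DMSO baseline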
# Sequence of human Peroxisome Proliferator-activated Receptor alpha (PPARa), PPARA (gene 5465) (Q07869 whole entry, looked up): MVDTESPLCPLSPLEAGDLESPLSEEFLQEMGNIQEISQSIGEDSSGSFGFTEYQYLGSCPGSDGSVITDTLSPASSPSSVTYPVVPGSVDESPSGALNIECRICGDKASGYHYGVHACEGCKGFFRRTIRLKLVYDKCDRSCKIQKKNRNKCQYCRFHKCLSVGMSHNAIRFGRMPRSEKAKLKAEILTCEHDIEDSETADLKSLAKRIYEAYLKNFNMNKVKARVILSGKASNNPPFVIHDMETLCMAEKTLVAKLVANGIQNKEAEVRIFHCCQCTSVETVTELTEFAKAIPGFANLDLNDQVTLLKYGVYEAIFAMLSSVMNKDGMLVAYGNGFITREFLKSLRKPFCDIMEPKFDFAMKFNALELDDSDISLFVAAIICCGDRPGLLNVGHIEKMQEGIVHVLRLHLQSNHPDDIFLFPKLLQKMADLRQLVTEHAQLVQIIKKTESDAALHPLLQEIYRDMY
# Summary of the method: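 TR-FRET signal measured at 1 h post-dosing; loss-of-signal versus DMSO negative control taken as activity. Extracted gene-protein, cell-free format. Initial single-point duplicates at 25 uM, then concentration-response retests.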
# [8] = molecular target: Estrogen receptor (Homo sapiens) (UniProt P03372); assay: OT_ERa_GFPERaERE_0480: Odyssey Thera (OT) 8-hour HeLa Transcription Induction Assay for Estrogen Receptor (AID 2283381; active means hit-call score of the fitted dose curve at least 0.9, where 1 is the maximum; inactive means score below 0.9)
# Summary of the method: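 GFP-ERE reporter, HeLa, 8 h exposure. Readout: fluorescence microscopy, high-content image analysis. Fit direction positive vs DMSO negative control.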
# [9] = molecular target: Estrogen receptor (Homo sapiens) (UniProt P03372); assay: OT_ERa_GFPERaERE_0120: Odyssey Thera (OT) 2-hour HeLa Transcription Induction Assay for Estrogen Receptor (AID 2283382)
# Summary of the method: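 Fluorescence microscopy read-out: inducible fluorescent protein reporter in HeLa cells, imaged 2 h post-dose. Signal increase over DMSO negative control fitted as single primary endpoint via high content image analysis.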
# [10] = molecular target: rat Peripheral-type Benzodiazepine Receptor (PBR), Tspo (gene 24230) (UniProt P16257); assay: NVS_MP_rPBR: NovaScreen (NVS) Membrane Protein Assay for rat Peripheral-type Benzodiazepine Receptor (PBR) (AID 2283335)
# Sequence of rat Peripheral-type Benzodiazepine Receptor (PBR), Tspo (gene 24230) (P16257 whole entry, looked up): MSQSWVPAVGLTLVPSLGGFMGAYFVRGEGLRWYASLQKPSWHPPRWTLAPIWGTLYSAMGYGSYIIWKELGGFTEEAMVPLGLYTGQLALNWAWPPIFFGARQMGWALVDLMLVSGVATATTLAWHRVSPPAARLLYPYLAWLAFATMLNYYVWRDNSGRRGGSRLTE
# Summary of the method: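 Single-concentration duplicate screening at 25 uM preceded concentration-series retesting of actives. Binding of a specific radioligand to rat kidney membrane PBR was read by filtration radiodetection after 1 h, with plate-wise positive and negative controls.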
# [11] = molecular target: bovine Estrogen Receptor (ER), ESR1 (gene 407238) (UniProt P49884); assay: NVS_NR_bER: NovaScreen (NVS) Nuclear Receptor Binding Assay for bovine Estrogen Receptor (ER) (AID 2283345);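 further: actives lower the bound radioligand count which means they displace the ER ligand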
# Sequence of bovine Estrogen Receptor (ER), ESR1 (gene 407238) (P49884 whole entry, looked up): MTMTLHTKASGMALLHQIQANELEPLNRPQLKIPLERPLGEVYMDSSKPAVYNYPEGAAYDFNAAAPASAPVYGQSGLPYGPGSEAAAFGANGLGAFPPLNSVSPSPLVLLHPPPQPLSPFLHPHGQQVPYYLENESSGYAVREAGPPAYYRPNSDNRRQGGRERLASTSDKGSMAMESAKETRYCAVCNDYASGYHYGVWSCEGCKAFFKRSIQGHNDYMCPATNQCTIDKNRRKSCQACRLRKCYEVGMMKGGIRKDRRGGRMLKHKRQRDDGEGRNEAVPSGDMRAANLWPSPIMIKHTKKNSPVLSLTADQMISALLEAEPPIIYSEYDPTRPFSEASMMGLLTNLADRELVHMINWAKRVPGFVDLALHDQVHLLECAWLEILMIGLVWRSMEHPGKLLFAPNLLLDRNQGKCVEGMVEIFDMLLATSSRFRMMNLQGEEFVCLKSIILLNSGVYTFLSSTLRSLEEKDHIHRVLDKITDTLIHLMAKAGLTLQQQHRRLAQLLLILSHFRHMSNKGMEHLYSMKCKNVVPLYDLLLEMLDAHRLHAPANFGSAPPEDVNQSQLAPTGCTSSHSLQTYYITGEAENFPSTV
# Summary of the method: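 Cell-free radioligand binding with bovine uterine membrane extracts, read 18 hours after dosing by scintillation counting. Loss of signal versus DMSO baseline indicates displacement. Primary screen run in duplicate at 25 uM, actives followed in concentration series.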
# [12] = molecular target: mouse Estrogen Receptor alpha (Era), Esr1 (gene 13982) (UniProt P19785); assay: NVS_NR_mERa: NovaScreen (NVS) Nuclear Receptor Binding Assay for mouse Estrogen Receptor alpha (Era) (AID 2283378);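 further: hit means loss of bound radioligand signal relative to DMSO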
# Sequence of mouse Estrogen Receptor alpha (Era), Esr1 (gene 13982) (P19785 whole entry, looked up): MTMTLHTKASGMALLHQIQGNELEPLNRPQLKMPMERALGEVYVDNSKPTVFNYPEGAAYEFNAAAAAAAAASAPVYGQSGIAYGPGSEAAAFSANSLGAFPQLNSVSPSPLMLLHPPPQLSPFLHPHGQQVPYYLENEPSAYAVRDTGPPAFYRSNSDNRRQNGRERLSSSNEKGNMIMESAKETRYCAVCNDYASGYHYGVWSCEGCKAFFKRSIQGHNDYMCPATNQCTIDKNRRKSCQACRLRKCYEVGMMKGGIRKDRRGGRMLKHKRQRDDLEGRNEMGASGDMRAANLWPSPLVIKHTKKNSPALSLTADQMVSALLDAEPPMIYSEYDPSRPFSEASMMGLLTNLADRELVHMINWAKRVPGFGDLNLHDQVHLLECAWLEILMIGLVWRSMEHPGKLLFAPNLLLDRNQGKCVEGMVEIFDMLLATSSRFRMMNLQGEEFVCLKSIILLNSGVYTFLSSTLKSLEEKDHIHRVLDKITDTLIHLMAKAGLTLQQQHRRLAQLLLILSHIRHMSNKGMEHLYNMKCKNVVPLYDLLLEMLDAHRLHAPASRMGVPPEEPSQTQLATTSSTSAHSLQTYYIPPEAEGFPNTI
# Summary of the method: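 Measurements come from scintillation counting after filtration, taken 18 hours after chemicals were added to a cell-free mouse Era preparation with radioligand. Screening was duplicate at 25 uM, with concurrent positive and negative controls and confirmatory concentration series for actives.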
# [13] = molecular target: human CYP2D6, CYP2D6 (gene 1565) (UniProt P10635); assay: NVS_ADME_hCYP2D6: NovaScreen (NVS) CYP450-related Enzyme Activity (ADME) Assay for human CYP2D6 (AID 2283107)
# Sequence of human CYP2D6, CYP2D6 (gene 1565) (P10635 whole entry, looked up): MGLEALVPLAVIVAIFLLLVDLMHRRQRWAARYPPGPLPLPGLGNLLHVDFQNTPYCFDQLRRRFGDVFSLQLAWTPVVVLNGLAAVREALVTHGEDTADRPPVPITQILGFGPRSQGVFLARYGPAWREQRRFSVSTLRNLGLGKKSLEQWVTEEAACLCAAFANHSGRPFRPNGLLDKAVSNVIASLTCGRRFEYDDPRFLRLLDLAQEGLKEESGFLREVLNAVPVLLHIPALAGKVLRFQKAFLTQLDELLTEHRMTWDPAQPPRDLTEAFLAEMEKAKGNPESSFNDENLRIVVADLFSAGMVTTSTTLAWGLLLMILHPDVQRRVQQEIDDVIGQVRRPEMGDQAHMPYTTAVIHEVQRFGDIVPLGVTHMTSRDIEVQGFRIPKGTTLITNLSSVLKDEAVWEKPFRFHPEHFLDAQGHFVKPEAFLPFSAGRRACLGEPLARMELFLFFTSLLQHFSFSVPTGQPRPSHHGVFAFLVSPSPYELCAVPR
# Summary of the method: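 Biochemical fluorescence assay, insect-cell-derived enzyme. Read at 1 h; inhibition taken from loss of signal against acetonitrile. Screened at 10 uM in duplicate, with concentration series for actives.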
# [14] = molecular target: Muscarinic acetylcholine receptor M2 (Homo sapiens) (UniProt P08172); assay: NVS_GPCR_hM2: NovaScreen (NVS) G Protein-Coupled Receptor Assay for human Muscarinic, M2 Receptor (AID 2283273)
# Sequence of Muscarinic acetylcholine receptor M2 (Homo sapiens) (P08172 whole entry, looked up): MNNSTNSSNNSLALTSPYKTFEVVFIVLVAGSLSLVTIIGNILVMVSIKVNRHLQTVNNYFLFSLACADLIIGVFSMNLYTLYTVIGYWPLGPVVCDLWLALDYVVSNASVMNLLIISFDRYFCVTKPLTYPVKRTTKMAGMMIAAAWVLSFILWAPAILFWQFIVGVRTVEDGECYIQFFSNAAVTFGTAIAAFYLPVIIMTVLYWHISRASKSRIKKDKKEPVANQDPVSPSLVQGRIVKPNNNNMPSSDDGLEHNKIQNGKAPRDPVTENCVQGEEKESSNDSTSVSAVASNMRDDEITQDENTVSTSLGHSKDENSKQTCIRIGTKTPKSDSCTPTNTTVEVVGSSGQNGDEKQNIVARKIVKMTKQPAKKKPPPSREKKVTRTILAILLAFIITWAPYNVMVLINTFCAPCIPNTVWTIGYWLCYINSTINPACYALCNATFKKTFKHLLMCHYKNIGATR
# Summary of the method: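 Filter-based radiodetection read bound radioligand 1 h after dosing CHO-derived membrane protein. Single-concentration duplicates (25 uM) first, then concentration-response for actives; signal loss versus DMSO scored.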
# [15] = molecular target: human Dopamine Transporter (DAT), SLC6A3 (gene 6531) (UniProt Q01959); assay: NVS_TR_hDAT: NovaScreen (NVS) Transporter Assay for human Dopamine Transporter (DAT) (AID 2283374);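 further: activity means loss of bound radioligand signal relative to DMSO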
# Sequence of human Dopamine Transporter (DAT), SLC6A3 (gene 6531) (Q01959 whole entry, looked up): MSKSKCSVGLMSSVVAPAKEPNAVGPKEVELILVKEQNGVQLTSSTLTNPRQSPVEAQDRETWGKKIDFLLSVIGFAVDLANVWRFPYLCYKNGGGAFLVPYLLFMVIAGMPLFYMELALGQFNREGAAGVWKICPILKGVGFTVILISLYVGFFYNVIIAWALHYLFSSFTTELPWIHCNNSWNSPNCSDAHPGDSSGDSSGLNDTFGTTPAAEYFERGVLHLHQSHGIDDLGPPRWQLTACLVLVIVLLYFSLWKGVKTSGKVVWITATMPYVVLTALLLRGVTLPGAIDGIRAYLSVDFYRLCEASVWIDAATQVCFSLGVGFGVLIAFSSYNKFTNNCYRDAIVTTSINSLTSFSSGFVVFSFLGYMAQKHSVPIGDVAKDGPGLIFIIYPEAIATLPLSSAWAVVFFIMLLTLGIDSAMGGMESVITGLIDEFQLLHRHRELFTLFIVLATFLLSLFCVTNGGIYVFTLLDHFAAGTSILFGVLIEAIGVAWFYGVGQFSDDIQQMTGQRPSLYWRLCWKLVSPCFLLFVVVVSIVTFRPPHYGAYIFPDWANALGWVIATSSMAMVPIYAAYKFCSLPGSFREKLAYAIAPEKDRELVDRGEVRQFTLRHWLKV
# Summary of the method: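 hDAT membranes + tritiated/iodinated radioligand, competitive displacement; 1 h; filter scintillation readout. Single conc 25 uM (duplicate), then conc-response for actives. DMSO = negative control.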
# [16] = CEETOX_H295R_MTT_cell_viability: Viability Assessment in the CeeTox HT-H295R MTT Assay (AID 2283718; active means hit-call score of the fitted dose curve at least 0.9, where 1 is the maximum; inactive means score below 0.9)
# Summary of the method: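 Human H295R adrenal cells, prestimulated 48 h with 10 uM forskolin, were exposed 48 h to chemicals in 0.1% DMSO. Viability was measured in the same wells by MTT (0.5 mg/ml, 4 h, 37 C), absorbance 570/650 nm, as percent of controls.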
# [17] = CPHEA_Stoker_NIS_Cytotoxicity: Cytotoxicity Assessment for CPHEA's Radioactive Iodide Uptake (RAIU) Assay for Sodium/Iodide Symporter (NIS) Inhibition, Stoker and Laws Labs (AID 2283897)
# Summary of the method: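 hNIS-HEK293T-EPA cells, human NIS expressed in HEK293T, treated 2 h with chemicals (0.001–100 uM, 0.5% final DMSO). ATP content read by CellTiter-Glo luminescence; loss of signal analysed relative to DMSO.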
# [18] = CCTE_Deisenroth_5AR_NBTE_donor: CCTE's 5alpha-reductase NanoBRET Target Engagement Assay […], Deisenroth Lab (AID 2284319; active means hit-call score of the fitted dose curve at least 0.9, where 1 is the maximum; inactive means score below 0.9); details: actives raise or lower the signal
# Summary of the method: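 HEK293T cells transiently expressing SRD5A2-NanoLuc, exposed 5 h to chemicals (8 points, 10 nM - 29.9 uM), with testosterone tracer for the final 2 h. Donor luminescence at 460 nm read after Nano-Glo substrate plus extracellular NanoLuc inhibitor; bidirectional fit versus DMSO.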
# [19] = CCTE_Deisenroth_5AR_NBTE_acceptor: CCTE's 5alpha-reductase NanoBRET Target Engagement Assay - Autofluorescence Screen, Deisenroth Lab (AID 2284321; active means hit-call score of the fitted dose curve at least 0.9, where 1 is the maximum; inactive means score below 0.9;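 further: compound fluorescence in the acceptor channel under 460 nm excitation flags autofluorescence artifacts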); details: actives raise or lower the signal
# Summary of the method: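 Using three independent plate-reader runs, nominal 100 uM chemicals were checked for intrinsic fluorescence (ex 460 nm). DMSO defined the baseline for bidirectional fitting.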
# SRD5A2 (gene 6716) = assay: CCTE_Deisenroth_5AR_NBTE_ratio: CCTE's 5alpha-reductase NanoBRET Target Engagement Assay - Ratio, Deisenroth Lab (AID 2284322; active means hit-call score of the fitted dose curve at least 0.9, where 1 is the maximum; inactive means score below 0.9); details: actives raise or lower the signal
# Summary of the method: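 SRD5A2-NanoLuc HEK293T; cmpd 10 nM-29.9 uM, 3 h preinc + testosterone tracer 2 h; NanoBRET ratio 650/460; bidirectional fit vs DMSO.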
smiles,measurement,setting,value
CN(C)Cc1cc(C(C)(C)C)c(O)c(C(C)(C)C)c1,outcome,[1],inactive
same,outcome,[2],inactive
same,AC50,[3],15 µM (active)
same,AC50,[4],20 µM (active)
same,outcome,[4],inactive
same,AC50,[5],10.7 µM (active)
same,outcome,[5],inactive
CCCCCCC1CCC(=O)O1 (stereo unspecified),outcome,[6],inactive
same,outcome,[7],inactive
same,outcome,[8],inactive
same,outcome,[9],inactive
CN(C)c1ccc(C(c2ccccc2)c2ccc(N(C)C)cc2)cc1,AC50,[10],25 µM (active)
C=C1CC[C@H]2C[C@@H]1C2(C)C,outcome,[6],inactive
same,outcome,[8],inactive
same,outcome,[9],inactive
COC(OC)C(C)c1ccccc1 (stereo unspecified),outcome,[11],inactive
same,outcome,[12],inactive
C=CC(C)(CCC=C(C)C)OC(=O)c1ccccc1 (stereo unspecified),outcome,[12],inactive
CC[N+](CC)(CC(=O)Nc1c(C)cccc1C)Cc1ccccc1,AC50,[13],0.132 µM (active)
same,AC50,[14],0.419 µM (active)
same,outcome,[10],inactive
O=C(C(=O)c1ccccc1)c1ccccc1,AC50,[10],1.86 µM (active)
same,AC50,[15],1.07 µM (active)
CCOC(=O)c1ccccc1,outcome,[6],inactive
same,outcome,[8],inactive
same,outcome,[9],inactive
CC[N+](CC)(CC(=O)Nc1c(C)cccc1C)Cc1ccccc1 (tested in a mixture with another compound),AC50,[10],3.68 µM (active)
same,outcome,[1],inactive
same,outcome,[2],inactive
same,AC50,[3],1.05 µM (active)
same,outcome,[4],inactive
same,outcome,[5],inactive
O=C(O)c1ccccc1C(=O)O,outcome,[6],inactive
same,outcome,[8],inactive
same,outcome,[9],inactive
same,outcome,[16],inactive
Clc1ccccn1,outcome,[14],inactive
Cc1cc2nc3c(=O)[nH]c(=O)nc-3n(C[C@H](O)[C@H](O)[C@H](O)CO)c2cc1C,outcome,[11],inactive
same,outcome,[12],inactive
same,outcome,[17],inactive
same,outcome,[18],inactive
same,outcome,[19],inactive
same,AC50,SRD5A2 (gene 6716),27.1 µM (active)
CCC(C)NC(N)=O (stereo unspecified),AC50,[15],26.9 µM (active)
CCCCCCCCCC/C=C/C1CC(=O)OC1=O (stereo unspecified),outcome,[11],inactive
Oc1cccc2ccccc12,AC50,[1],7.48 µM (active)
same,outcome,[2],inactive
NC(N)=Nc1nc(CSCCC(N)=NS(N)(=O)=O)cs1,outcome,[3],inactive
O=C(O)/C=C\C(=O)O,outcome,[18],inactive
same,outcome,[19],inactive
same,outcome,SRD5A2 (gene 6716),inactive
CCCCCCCCCCCCCCCCCC[N+](C)(C)C,AC50,[13],0.826 µM (active)
same,AC50,[14],1.06 µM (active)
same,AC50,[15],2.52 µM (active)
Sc1nc2ccccc2s1,AC50,[13],3 µM (active)
same,outcome,[7],inactive
same,outcome,[16],inactive
CC1(C)S[C@@H]2[C@H](NC(=O)[C@H](N)c3ccccc3)C(=O)N2[C@H]1C(=O)O,outcome,[3],inactive
CCCCOC(=O)COc1ccc(Cl)cc1Cl,outcome,[16],inactive
CCCCC(CC)COC(=O)CS (stereo unspecified),outcome,[7],inactive
O=C(OCc1ccccc1)c1ccccc1,outcome,[17],inactive
CCO[Si](CCCN)(OCC)OCC,outcome,[6],inactive
same,outcome,[8],inactive
same,outcome,[9],inactive
same,outcome,[16],inactive
CC1=NN(c2cc(Cl)c(S(=O)(=O)O)cc2Cl)C(=O)C1N=Nc1ccc(S(=O)(=O)O)cc1 (stereo unspecified),outcome,[7],inactive
same,outcome,[18],inactive
same,outcome,[19],inactive
same,AC50,SRD5A2 (gene 6716),10 µM (active)
Cc1cccnc1,outcome,[17],inactive
COC(=O)[C@]1(C)CCC[C@@]2(C)[C@H]1CC=C1C=C(C(C)C)CC[C@@H]12,outcome,[17],inactive
CCCCCC[C@@H](O)C/C=C\CCCCCCCC(=O)O,AC50,[7],36.8 µM (active)
same,AC50,[1],30.9 µM (active)
same,outcome,[2],inactive
same,outcome,[17],inactive
same,outcome,[18],inactive
same,outcome,[19],inactive
same,outcome,SRD5A2 (gene 6716),inactive
CN(C)CCC(c1ccc(Cl)cc1)c1ccccn1 (stereo unspecified),AC50,[13],5 µM (active)
same,AC50,[14],10.3 µM (active)
same,AC50,[15],2.54 µM (active)
Oc1ccc(Oc2ccccc2)cc1,AC50,[11],11 µM (active)
same,AC50,[12],8.86 µM (active)
CC(C)(C)C(=O)C(=O)O,outcome,[11],inactive
same,outcome,[12],inactive
c1ccc(CNc2ncnc3nc[nH]c23)cc1,outcome,[16],inactive
